We go through 47 sequences from PMC5700166.

Assay [1] has as its target T1, GST-Nv-NF-kB (Ser allele) (Nematostella vectensis, UniProt A7UNT2 2-411).
T1 sequence: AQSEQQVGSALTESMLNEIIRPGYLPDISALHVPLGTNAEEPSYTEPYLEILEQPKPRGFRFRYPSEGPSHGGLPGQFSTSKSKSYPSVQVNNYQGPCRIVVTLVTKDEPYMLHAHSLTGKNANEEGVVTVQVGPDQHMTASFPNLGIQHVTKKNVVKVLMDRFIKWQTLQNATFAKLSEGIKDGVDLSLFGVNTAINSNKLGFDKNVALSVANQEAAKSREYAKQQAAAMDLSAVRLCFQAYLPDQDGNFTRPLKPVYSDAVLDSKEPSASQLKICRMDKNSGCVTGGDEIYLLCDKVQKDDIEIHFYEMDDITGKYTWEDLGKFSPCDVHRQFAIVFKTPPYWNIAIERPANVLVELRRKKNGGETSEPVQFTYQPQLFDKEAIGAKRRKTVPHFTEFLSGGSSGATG
In words: protein-binding microarray (PBM); PBM: ~300 nM protein, 6 mM HEPES pH 7.8, 80 mM KCl, 0.5 mM EDTA, 0.5 mM EGTA, 6% glycerol, 35 ng/ul poly-dIdC, 1% milk, 1 h, room temperature; Ap Aiptasia and Nv Nematostella (sea anemones) / Co Capsaspora / Aq Amphimedon (sponge) / Dm Drosophila / Hu human; RHD is the Rel homology domain; high values mean tight binding. The settings on record: dsDNA, one strand shown.

Assay [2] addresses GST-Hu-p50 (Homo sapiens, UniProt P19838 7-356). Described as above. The note with it: dsDNA, one strand shown.

Chain of GST-Hu-p50 (P19838 7-356): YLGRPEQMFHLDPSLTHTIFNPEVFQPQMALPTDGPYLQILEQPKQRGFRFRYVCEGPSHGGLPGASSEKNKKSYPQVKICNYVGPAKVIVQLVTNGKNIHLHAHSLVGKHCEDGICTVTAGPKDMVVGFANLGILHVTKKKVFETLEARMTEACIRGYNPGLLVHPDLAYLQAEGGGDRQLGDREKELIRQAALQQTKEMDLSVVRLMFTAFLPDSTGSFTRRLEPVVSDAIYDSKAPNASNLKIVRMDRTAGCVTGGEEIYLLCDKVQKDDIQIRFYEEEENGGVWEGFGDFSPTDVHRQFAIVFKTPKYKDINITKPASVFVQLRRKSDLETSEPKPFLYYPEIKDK

Take “CCGATTAACATCACCCAACCCCCTGATGTTAATCGGGTCTTGATTCGCTTGACGCTGCTG”: the figures for the binding signal in assay [1] and in assay [2] were 3.73 z-score and 4.28 z-score, respectively.

Regarding “CCGATTAACATCAAGAGACCCCCTGATGTTAATCGGGTCTTGATTCGCTTGACGCTGCTG”, the figures for the binding signal in assay [1] and in assay [2] were 2.79 z-score and 3.43 z-score, respectively.

For “CCGATTAACATCACGTATTTCCCTGATGTTAATCGGGTCTTGATTCGCTTGACGCTGCTG”, the results for the binding signal in assay [1] and in assay [2] were 4.49 z-score and 3.02 z-score, respectively.

In the case of “CCGATTAACATCAAGAATTCCCGTGATGTTAATCGGGTCTTGATTCGCTTGACGCTGCTG”, the binding signal in assay [1] came out at 5.52 z-score; in assay [2], 4.39 z-score.

As for “CCGATTAACATCAGGACACCCCCTGATGTTAATCGGGTCTTGATTCGCTTGACGCTGCTG”, the binding signal worked out at 3.79 z-score in assay [1] and 5.24 z-score in assay [2].

Consider “CCGATTAACATCAGGAAAACACCTGATGTTAATCGGGTCTTGATTCGCTTGACGCTGCTG”, for which the binding signal was found to be 3.23 z-score in assay [1] and 4.77 z-score in assay [2].

Take “CCGATTAACATCAAATATACCCATGATGTTAATCGGGTCTTGATTCGCTTGACGCTGCTG”: the binding signal in assay [1] is 1.7 z-score; in assay [2] it was 1.83 z-score.

“CCGATTAACATCAAAAAACCCACTGATGTTAATCGGGTCTTGATTCGCTTGACGCTGCTG”: the binding signal in assay [1] was determined as 2.84 z-score; in assay [2] it was 3.37 z-score.

“CCGATTAACATCAAACAGGGAAATGATGTTAATCGGGTCTTGATTCGCTTGACGCTGCTG”: the binding signal is 3.74 z-score in assay [1] and 2.36 z-score in assay [2].

Consider “CCGATTAACATCAGGGATTCACCTGATGTTAATCGGGTCTTGATTCGCTTGACGCTGCTG”, for which the binding signal in assay [1] came out at 4.26 z-score; in assay [2], 4.55 z-score.

“CCGATTAACATCAGGGAAAACCATGATGTTAATCGGGTCTTGATTCGCTTGACGCTGCTG”: the binding signal in assay [1] came out at 6.37 z-score; in assay [2], 4.01 z-score.

For the sequence “CCGATTAACATCAAAGTACCCCCTGATGTTAATCGGGTCTTGATTCGCTTGACGCTGCTG”, the binding signal is 5.79 z-score in assay [1] and 4.53 z-score in assay [2].

As to “CCGATTAACATCAAAAATCCCGATGATGTTAATCGGGTCTTGATTCGCTTGACGCTGCTG”, the binding signal in assay [1] amounted to 2.85 z-score; in assay [2] it was 3.62 z-score.

Regarding “CCGATTAACATCACACATTTCCCTGATGTTAATCGGGTCTTGATTCGCTTGACGCTGCTG”, the binding signal in assay [1] was 4.87 z-score; in assay [2], 3.2 z-score.

Turning to “CCGATTAACATCAGGATTGCCCCTGATGTTAATCGGGTCTTGATTCGCTTGACGCTGCTG”, the binding signal is 2.73 z-score in assay [1] and 3.69 z-score in assay [2].

For the sequence “CCGATTAACATCAGGGAATCCTATGATGTTAATCGGGTCTTGATTCGCTTGACGCTGCTG”, the binding signal in assay [1] amounted to 4.4 z-score; in assay [2], 2.72 z-score.

As to “CCGATTAACATCAGGGGACTATATGATGTTAATCGGGTCTTGATTCGCTTGACGCTGCTG”, the binding signal worked out at 4.77 z-score in assay [1] and 4.35 z-score in assay [2].

Take “CCGATTAACATCAGGCTTTTCCCTGATGTTAATCGGGTCTTGATTCGCTTGACGCTGCTG”: the binding signal came out at 4.44 z-score in assay [1] and 3.4 z-score in assay [2].

With “CCGATTAACATCACGGAGTTCCCTGATGTTAATCGGGTCTTGATTCGCTTGACGCTGCTG”, the binding signal amounted to 1.77 z-score in assay [1] and 1.87 z-score in assay [2].

For the sequence “CCGATTAACATCAAGTAAATCCCTGATGTTAATCGGGTCTTGATTCGCTTGACGCTGCTG”, the binding signal in assay [1] was 1.71 z-score; in assay [2], 2.28 z-score.

Take “CCGATTAACATCAGCGAATTCCCTGATGTTAATCGGGTCTTGATTCGCTTGACGCTGCTG”: the binding signal was 4.46 z-score in assay [1] and 3.28 z-score in assay [2].

Turning to “CCGATTAACATCAGGGGTTTTGATGATGTTAATCGGGTCTTGATTCGCTTGACGCTGCTG”, the binding signal in assay [1] is 3.32 z-score; in assay [2] it was 3.98 z-score.

Turning to “CCGATTAACATCAACTAATTCCCTGATGTTAATCGGGTCTTGATTCGCTTGACGCTGCTG”, the binding signal in assay [1] turned out to be 4.35 z-score; in assay [2], 2.11 z-score.

Turning to “CCGATTAACATCAAAAATCACCCTGATGTTAATCGGGTCTTGATTCGCTTGACGCTGCTG”, the binding signal in assay [1] came to 3.82 z-score; in assay [2], 4.76 z-score.

In the case of “CCGATTAACATCAACCCTCCCCCTGATGTTAATCGGGTCTTGATTCGCTTGACGCTGCTG”, the figures for the binding signal in assay [1] and in assay [2] were 3.85 z-score and 3.3 z-score, respectively.

For the sequence “CCGATTAACATCAGGAGGCCCCCTGATGTTAATCGGGTCTTGATTCGCTTGACGCTGCTG”, the binding signal in assay [1] is 1.79 z-score; in assay [2], 2.78 z-score.

On to “CCGATTAACATCACGAGTTTCCCTGATGTTAATCGGGTCTTGATTCGCTTGACGCTGCTG”, for which the binding signal in assay [1] was determined as 5.41 z-score; in assay [2], 2.39 z-score.

“CCGATTAACATCAGATGTCCCCCTGATGTTAATCGGGTCTTGATTCGCTTGACGCTGCTG”: the figures for the binding signal in assay [1] and in assay [2] were 4.47 z-score and 3.96 z-score, respectively.

Take “CCGATTAACATCACGGGAAGTCCTGATGTTAATCGGGTCTTGATTCGCTTGACGCTGCTG”: the binding signal in assay [1] was 1.71 z-score; in assay [2], 1.59 z-score.

As for “CCGATTAACATCAAGTTTTCCCATGATGTTAATCGGGTCTTGATTCGCTTGACGCTGCTG”, the binding signal in assay [1] stood at 5.18 z-score; in assay [2], 3.3 z-score.

In the case of “CCGATTAACATCAGAAGATTCCCTGATGTTAATCGGGTCTTGATTCGCTTGACGCTGCTG”, the binding signal came to 3.95 z-score in assay [1] and 4.09 z-score in assay [2].

For “CCGATTAACATCACATCTTTCCCTGATGTTAATCGGGTCTTGATTCGCTTGACGCTGCTG”, the values for the binding signal in assay [1] and in assay [2] were 4.65 z-score and 2.43 z-score, respectively.

Turning to “CCGATTAACATCAGGAATGTCCCTGATGTTAATCGGGTCTTGATTCGCTTGACGCTGCTG”, the binding signal in assay [1] amounted to 3.65 z-score; in assay [2], 3.77 z-score.

With “CCGATTAACATCAAGGGGAGTCCTGATGTTAATCGGGTCTTGATTCGCTTGACGCTGCTG”, the binding signal in assay [1] is 4.97 z-score; in assay [2], 4.3 z-score.

For “CCGATTAACATCAGGGAGTTCCATGATGTTAATCGGGTCTTGATTCGCTTGACGCTGCTG”, the binding signal came to 2.53 z-score in assay [1] and 2.54 z-score in assay [2].

As for “CCGATTAACATCAGAACATTCCCTGATGTTAATCGGGTCTTGATTCGCTTGACGCTGCTG”, the binding signal was determined as 3.49 z-score in assay [1] and 3.65 z-score in assay [2].

For the sequence “CCGATTAACATCACGGTTTTTCCTGATGTTAATCGGGTCTTGATTCGCTTGACGCTGCTG”, the binding signal in assay [1] worked out at 1.21 z-score; in assay [2] it was 1.62 z-score.

In the case of “CCGATTAACATCAAAAAAGACCCTGATGTTAATCGGGTCTTGATTCGCTTGACGCTGCTG”, the binding signal in assay [1] stood at 3.81 z-score; in assay [2] it was 3.95 z-score.

Regarding “CCGATTAACATCAATTTGGGAAATGATGTTAATCGGGTCTTGATTCGCTTGACGCTGCTG”, the binding signal in assay [1] was 2.36 z-score; in assay [2] it was 1.3 z-score.

For “CCGATTAACATCACGGGAAACTCTGATGTTAATCGGGTCTTGATTCGCTTGACGCTGCTG”, the figures for the binding signal in assay [1] and in assay [2] were 3.54 z-score and 2.31 z-score, respectively.

On to “CCGATTAACATCAGGGTAAAACCTGATGTTAATCGGGTCTTGATTCGCTTGACGCTGCTG”, for which the binding signal in assay [1] stood at 3.53 z-score; in assay [2] it was 2.56 z-score.

Regarding “CCGATTAACATCAGGGAAACTCATGATGTTAATCGGGTCTTGATTCGCTTGACGCTGCTG”, the binding signal in assay [1] was found to be 4.62 z-score; in assay [2], 3.13 z-score.

For the sequence “CCGATTAACATCAGGGAATGCCATGATGTTAATCGGGTCTTGATTCGCTTGACGCTGCTG”, the binding signal came to 2.41 z-score in assay [1] and 1.54 z-score in assay [2].

Take “CCGATTAACATCAGGGATAACCCTGATGTTAATCGGGTCTTGATTCGCTTGACGCTGCTG”: the binding signal was 1.1 z-score in assay [1] and 2.62 z-score in assay [2].

Regarding “CCGATTAACATCAGGGGACACCCTGATGTTAATCGGGTCTTGATTCGCTTGACGCTGCTG”, the figures for the binding signal in assay [1] and in assay [2] were 3.12 z-score and 3.82 z-score, respectively.

As for “CCGATTAACATCACGGAATTACCTGATGTTAATCGGGTCTTGATTCGCTTGACGCTGCTG”, the binding signal in assay [1] is 3.86 z-score; in assay [2], 2.38 z-score.

For “CCGATTAACATCAGGGGAGTGTATGATGTTAATCGGGTCTTGATTCGCTTGACGCTGCTG”, the binding signal was found to be 4.51 z-score in assay [1] and 3.04 z-score in assay [2].
